Measured values reported in PubChem BioAssay.
Activity calls are given as the source filed them. Unless noted, the rule behind the calls is not given here.

How the values were obtained:
[1] = resazurin metabolic signal in HepG2 cells – cell-based, resazurin fluorescence, 24 h, PK04 Diversity Set, profiling panel (AID 1172); details: HepG2 viability, higher = more signal
[2] = budding yeast growth changes without added modifier – OD600, strain BY4716, 24 h, basal condition, primary screen (AID 1173); details: S. cerevisiae BY4716 growth, OD600, 24 h; higher = more signal, called active from +8 up or from −8 down
[3] = viability profiling in MM1S myeloma cells – cell-based, resazurin fluorescence, basal, 24 h, PK04 Diversity Set, profiling panel (AID 1174); details: higher = more signal, called active from +8 up or from −8 down;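 note: MM1S multiple myeloma cell line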
[4] = biological target: Dihydroorotate dehydrogenase (quinone), mitochondrial (Plasmodium falciparum (isolate 3D7)) (UniProt Q08210); experiment: inhibition of P. falciparum DHODH – biochemical, C-terminal His tag, absorbance 600 nm, primary screen (AID 1175); details: PfDHODH enzyme, DCIP absorbance 600 nm; higher = more signal, called active from +8 up or from −8 down;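 note: recombinant parasite enzyme with a five histidine tag at its C terminus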
[5] = inhibition of PAO1 biofilm formation – strain PAO1, LB-PBS medium, absorbance 600 nm, primary screen (AID 1176); details: P. aeruginosa PAO1 growth/biofilm, A600, 12 h; higher = more signal
[6] = growth modulation of vineyard yeast isolate – strain RM11-1a, OD600, basal, 24 h, primary screen (AID 1177);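 note: cultures grown under basal conditions with no added stressor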; details: S. cerevisiae RM11-1a growth, OD600, 24 h; higher = more signal, called active from +8 up or from −8 down
[7] = growth of efflux-deficient E. coli DRC39 – strain DRC39, OD650, 24 h, E. coli filamentation inducers, primary screen (AID 1178);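 note: growth measured as culture turbidity by optical density at 650 nm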; details: E. coli DRC39 acrAB, higher = more signal, called active from +8 up or from −8 down
[8] = growth of efflux-deficient E. coli DRC39 – strain DRC39, OD650, 48 h, E. coli filamentation inducers, primary screen (AID 1179);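 note: screen aims at cell division blockers that make cells filament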; details: E. coli DRC39 delta-acrAB growth, higher = more signal, called active from +8 up or from −8 down
[9] = viability profiling in RPMI8226 myeloma cells – cell-based, resazurin fluorescence, basal, 24 h, PK04 Diversity Set, profiling panel (AID 1180); details: higher = more signal;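 note: RPMI8826 multiple myeloma cell line at 5000 cells per well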
[10] = biological target: E3 ubiquitin-protein ligase XIAP (Homo sapiens) (UniProt P98170); experiment: small molecules binding XIAP protein – biophysical, small-molecule microarray, fluorescence 635 nm, primary screen (AID 1181); details: higher = more signal;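 note: score merges 667 nm emission and signal to noise over triplicate slides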
[11] = tested on: XIP peptide (Xip251-270) binding; experiment: XIP fragment 251-270 binding compounds – biochemical, small-molecule microarray, fluorescence 635/667 nm, 0.1 µg/mL protein, primary screen (AID 1182); details: fluorescent protein binding, 635 nm, higher = more signal, called active from +8 up or from −8 down
XIP peptide (Xip251-270) = experiment: compounds binding XIP fragment 251-270 – biochemical, small-molecule microarray, fluorescence 635/667 nm, 0.5 µg/mL protein, primary screen (AID 1183); details: fluorescence 635 nm, higher = more signal
[12] = blood-stage malaria parasite viability loss – strain 3D7, DAPI fluorescence, 100 nL, primary screen (AID 1184);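 note: parasites grown inside human red blood cells in medium with human serum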; details: P. falciparum 3D7 growth, 3 d, higher = more signal
[13] = biological target: Homeobox protein Hox-A13 (Mus musculus) (UniProt Q62424); experiment: disruptors of Hoxa13 oligonucleotide interaction – biochemical, fluorescence polarization, labeled oligonucleotide, primary screen (AID 1185); details: Hoxa13:DNA binding, 15 min, higher = more signal, called active from +8 up or from −8 down
[14] = blockers of DNA damage checkpoint Chk1 activation – imaging, HeLa, hydroxyurea, phospho-Chk1 antibody, percent positive cells, primary screen (AID 1186); details: hydroxyurea-induced phospho-Chk1 immunofluorescence imaging, higher = more signal
[15] = blockers of DNA damage checkpoint Chk1 activation – imaging, HeLa, hydroxyurea, phospho-Chk1 nuclear intensity, primary screen (AID 1187); details: hydroxyurea-induced phospho-Chk1 immunofluorescence imaging, higher = more signal

Homeobox protein Hox-A13 (Mus musculus), sequence (Q62424 whole entry, looked up): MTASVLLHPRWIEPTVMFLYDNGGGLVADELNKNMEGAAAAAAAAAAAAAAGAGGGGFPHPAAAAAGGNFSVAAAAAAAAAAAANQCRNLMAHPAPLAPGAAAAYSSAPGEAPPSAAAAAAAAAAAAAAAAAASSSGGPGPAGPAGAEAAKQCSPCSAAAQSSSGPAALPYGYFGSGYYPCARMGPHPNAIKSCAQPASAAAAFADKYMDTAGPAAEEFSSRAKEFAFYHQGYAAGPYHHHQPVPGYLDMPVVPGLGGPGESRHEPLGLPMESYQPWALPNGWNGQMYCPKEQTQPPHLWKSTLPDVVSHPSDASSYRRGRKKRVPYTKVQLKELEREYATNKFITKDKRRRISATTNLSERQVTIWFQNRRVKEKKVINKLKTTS
E3 ubiquitin-protein ligase XIAP (Homo sapiens), sequence (P98170 whole entry, looked up, the tested form may be a part): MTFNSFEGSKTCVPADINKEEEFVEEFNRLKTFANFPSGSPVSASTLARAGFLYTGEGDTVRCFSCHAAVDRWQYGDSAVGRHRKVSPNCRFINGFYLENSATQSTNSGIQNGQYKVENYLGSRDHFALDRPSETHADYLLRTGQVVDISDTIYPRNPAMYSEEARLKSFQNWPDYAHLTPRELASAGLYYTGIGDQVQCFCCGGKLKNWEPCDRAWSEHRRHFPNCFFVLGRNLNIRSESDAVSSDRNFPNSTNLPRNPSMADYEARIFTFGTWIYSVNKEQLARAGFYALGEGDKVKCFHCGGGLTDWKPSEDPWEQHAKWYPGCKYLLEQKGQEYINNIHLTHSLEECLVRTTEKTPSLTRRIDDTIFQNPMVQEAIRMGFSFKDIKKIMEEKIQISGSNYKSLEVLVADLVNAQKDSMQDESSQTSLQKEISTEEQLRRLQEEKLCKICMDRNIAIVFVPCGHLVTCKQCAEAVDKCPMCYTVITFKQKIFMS
Dihydroorotate dehydrogenase (quinone), mitochondrial (Plasmodium falciparum (isolate 3D7)), sequence (Q08210 whole entry, looked up): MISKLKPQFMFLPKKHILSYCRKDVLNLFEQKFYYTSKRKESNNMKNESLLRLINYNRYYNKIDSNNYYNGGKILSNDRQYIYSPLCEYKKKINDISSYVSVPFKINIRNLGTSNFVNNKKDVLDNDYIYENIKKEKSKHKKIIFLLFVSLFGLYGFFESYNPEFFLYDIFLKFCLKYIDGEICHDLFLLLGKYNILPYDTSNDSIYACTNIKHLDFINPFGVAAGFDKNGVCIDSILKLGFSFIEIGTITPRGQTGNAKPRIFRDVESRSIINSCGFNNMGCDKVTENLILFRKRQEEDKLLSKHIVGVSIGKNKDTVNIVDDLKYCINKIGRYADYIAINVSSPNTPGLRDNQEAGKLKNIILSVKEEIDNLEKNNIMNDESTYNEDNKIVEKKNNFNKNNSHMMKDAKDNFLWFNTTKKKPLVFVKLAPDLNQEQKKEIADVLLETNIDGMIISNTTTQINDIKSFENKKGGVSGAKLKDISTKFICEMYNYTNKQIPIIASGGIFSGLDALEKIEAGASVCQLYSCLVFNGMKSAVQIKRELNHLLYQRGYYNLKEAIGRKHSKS

COC(=O)[C@]1(CO)N=C(c2ccc(OCCCO)cc2)O[C@@H]1c1ccccc1N=[N+]=[N-]
z-score [1]: -0.318 | z-score [2]: -0.114 (inactive) | z-score [3]: -0.198 (inactive) | composite z-score [4]: 0.482 (inactive) | z-score [5]: 0.205 (inactive) | z-score [6]: -0.709 (inactive) | z-score [7]: -0.131 (inactive) | z-score [8]: 0.57 (inactive) | z-score [9]: -0.459 | composite z-score [10]: 0.964 | composite z-score [11]: 0.816 (inactive) | composite z-score (XIP peptide (Xip251-270)): 0.812 | z-score [12]: -0.313 | z-score [13]: -6.14 (inactive) | z-score [14]: 0.0389 (inactive) | z-score [15]: 0.0674 (inactive)

Cn1cccc1C(O)C1C=CC2C(=O)NC(=O)C2N1Nc1ccccn1 (stereo not drawn)
z-score [1]: -1.49 | z-score [2]: 0.784 (inactive) | z-score [3]: -1.28 (inactive) | composite z-score [4]: 1.21 (inactive) | z-score [5]: 0.543 (inactive) | z-score [6]: -0.0064 (inactive) | z-score [7]: -0.512 (inactive) | z-score [8]: -0.204 (inactive) | z-score [9]: -0.868 | composite z-score [10]: 0.203 | composite z-score [11]: -0.262 (inactive) | composite z-score (XIP peptide (Xip251-270)): 0.916 | z-score [12]: -0.119 | z-score [13]: -5.35 (inactive) | z-score [14]: 0.242 (inactive) | z-score [15]: -0.431 (inactive)

O=C(CS)NCCCCCNC(=O)[C@@H]1C[C@@H]2C(=O)N[C@@H](Cc3ccccc3)C(=O)N2[C@@H]1c1ccc(O)cc1
z-score [1]: -0.204 | z-score [2]: -0.391 (inactive) | z-score [3]: 0.0755 (inactive) | composite z-score [4]: 0.0126 (inactive) | z-score [5]: -0.0338 (inactive) | z-score [6]: 0.349 (inactive) | z-score [7]: 0.411 (inactive) | z-score [8]: 0.904 (inactive) | z-score [9]: 0.252 | composite z-score [10]: -0.0282 | composite z-score [11]: 0.508 (inactive) | composite z-score (XIP peptide (Xip251-270)): 0.562 | z-score [12]: -0.14 | z-score [13]: -2.5 (inactive) | z-score [14]: 0.83 (inactive) | z-score [15]: 0.886 (inactive)
